# Data: the supplement of paper PMC4840960
# Where a name gives a salt, the structure may show the parent alone.
# Tested on: E18 rat cortical neuron-glia co-culture
# Experiment: fiber score / MBP score (myelination specific beyond OL differentiation) (ratio); higher = more myelination-specific MBP alignment
# Conditions: 1 µM; treatment time: 8 days (DIV5-DIV13)
# Method in brief: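 Primary E18 rat cortical co-cultures (papain-dissociated, 20,000 cells/well on poly-d-lysine/laminin 96-well plates) received library compounds at 1 or 5 µM in myelination medium from DIV5 to DIV13. Cells were fixed in 4 % paraformaldehyde and immunostained for MBP and Olig2 with DAPI, and four 10X fields per well in duplicate wells were analysed. The read-out is fiber score (continuous MBP fiber length per Olig2+ nucleus) divided by MBP score (thresholded MBP area × intensity per Olig2+ nucleus).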
row,Structure (SMILES),fiber score / MBP score
1,CN1CCN(c2nc3cc(C(F)(F)F)ccc3n3cccc23)CC1,0.707
2,COC(=O)[C@H](c1ccccc1Cl)N1CCc2sccc2C1 [Clopidogrel],0.707
3,CC1=C(/C=C/C(C)=C/C=C/C(C)=C\C(=O)O)C(C)(C)CCC1 [Isotretinoin],0.294
4,CC(=O)OCC(=O)[C@@]12OC3(CCCC3)O[C@@H]1C[C@H]1[C@@H]3CCC4=CC(=O)C=C[C@]4(C)[C@@]3(F)[C@@H](O)C[C@@]12C [Amcinonide],0.868
5,C[C@]12CC[C@@H]3c4ccc(O)cc4CC[C@H]3[C@@H]1CC[C@@H]2O [Estradiol],0.747
6,CC(=O)[C@@]1(O)CC[C@H]2[C@@H]3C[C@H](C)C4=CC(=O)C=C[C@]4(C)[C@@]3(F)[C@@H](O)C[C@@]21C [Fluorometholone],0.809
7,CC1(C)S[C@@H]2[C@H](NC(=O)[C@H](N)c3ccc(O)cc3)C(=O)N2[C@H]1C(=O)O [Amoxicillin],0.764
8,COc1cc(C(=O)NC2CCCNC2)cc(OC)c1OC (stereo not drawn) [Troxipide],0.692
9,CC(Cc1ccccc1)(NC(=O)CN)c1ccccc1 (stereo not drawn) [Remacemide],0.793
10,Cc1cccc(C)c1NC(=O)C1CCCCN1C (stereo not drawn) [Mepivacaine],0.728
11,Clc1ccc2c(c1)CCc1cccnc1C2=C1CCNCC1 [Desloratadine],0.902
12,CCCc1cc(=O)[nH]c(=S)[nH]1 [Propylthiouracil],0.95
13,COc1cc2nc(N3CCN(C(=O)c4ccco4)CC3)nc(N)c2cc1OC [Prazosin],0.568
14,CN/C(=N\CCSCc1nc[nH]c1C)NC#N [Cimetidine],0.731
15,CC(C)(C(=O)c1cccnc1)c1cccnc1 [Metyrapone],0.588
16,C=C[C@H]1CN2CC[C@H]1C[C@H]2[C@H](O)c1ccnc2ccc(OC)cc12 [Quinine],0.921
17,COc1ccccc1N1CCN(CCCNc2cc(=O)n(C)c(=O)n2C)CC1 [Urapidil],0.767
18,CCn1cc(C(=O)O)c(=O)c2cc(F)c(N3CCN(C)CC3)cc21 [Pefloxacin],1
19,N[C@@H](C(=O)N[C@@H]1C(=O)N2C(C(=O)O)=C(CSc3c[nH]nn3)CS[C@H]12)c1ccc(O)cc1 [Cefatrizine],0.846
20,CNS(=O)(=O)Cc1ccc2[nH]cc(CCN(C)C)c2c1 [Sumatriptan],0.873

row,Structure (SMILES),fiber score / MBP score
1,c1ccc2c(c1)CCCC2C1=NCCN1 (stereo not drawn) [Tyzine],0.783
2,O=C1CC[C@@H](C(=O)N2CSC[C@H]2C(=O)O)N1 [Pidotimod],0.869
3,Nc1c2c(nc3ccccc13)CCCC2 [Tacrine],0.655
4,CCc1nc(N)nc(N)c1-c1ccc(Cl)cc1 [Pyrimethamine],1.86
5,NC(N)=Nc1nc(CSCC/C(N)=N/S(N)(=O)=O)cs1 [Famotidine],0.875
6,CCc1cc(C(N)=S)ccn1 [Ethionamide],0.983
7,CN1[C@@H](CC(=O)c2ccccc2)CCC[C@H]1C[C@H](O)c1ccccc1 [Lobeline],0.981
8,O=C(O)CCCc1ccccc1 [4-Phenylbutyric acid],1.07
9,CO/N=C(\C(=O)N[C@@H]1C(=O)N2C(C(=O)O)=C(COC(N)=O)CS[C@H]12)c1ccco1 [Cefuroxime],0.749
10,Cc1onc(-c2ccccc2)c1C(=O)N[C@@H]1C(=O)N2[C@@H]1SC(C)(C)[C@@H]2C(=O)O [Oxacillin],0.974
11,C[C@]12CC[C@@H]3c4ccc(OS(=O)(=O)O)cc4CC[C@H]3[C@@H]1CCC2=O [Estrone sulfate],1.04
12,CC(c1cc2ccccc2s1)N(O)C(N)=O (stereo not drawn) [Zileuton],0.599
13,CC(=O)NC[C@H]1CN(c2ccc(N3CCOCC3)c(F)c2)C(=O)O1 [linezolid],0.899
14,CC(=O)O[C@]1(C(C)=O)CC[C@H]2[C@@H]3C=C(C)C4=CC(=O)CC[C@]4(C)[C@H]3CC[C@@]21C [Megestrol acetate],0.588
15,C[C@](N)(Cc1ccc(O)c(O)c1)C(=O)O [Methyldopa],1.28
16,C[C@@H]1C[C@H]2[C@@H]3CCC4=CC(=O)C=C[C@]4(C)[C@@]3(F)[C@@H](O)C[C@]2(C)[C@H]1C(=O)CO [Desoximetasone],0.95
17,CN(C)[C@@H]1C(O)=C(C(=O)NCN2CCCC2)C(=O)[C@@]2(O)C(O)=C3C(=O)c4c(O)cccc4[C@@](C)(O)[C@H]3C[C@@H]12 [Rolitetracycline],0.779
18,NC[C@H](O)c1ccc(O)c(O)c1 [Norepinephrine],0.663
19,CC(C)NCC(O)COc1ccc(CC(N)=O)cc1 (stereo not drawn) [Atenolol],1.03

# Same assay, conditions: 5 µM; treatment time: 8 days (DIV5-DIV13)
row,Structure (SMILES),fiber score / MBP score
1,CN1CCN(c2nc3cc(C(F)(F)F)ccc3n3cccc23)CC1,0.682
2,COC(=O)[C@H](c1ccccc1Cl)N1CCc2sccc2C1 [Clopidogrel],0.858
3,CC1=C(/C=C/C(C)=C/C=C/C(C)=C\C(=O)O)C(C)(C)CCC1 [Isotretinoin],0.414
4,CC(=O)OCC(=O)[C@@]12OC3(CCCC3)O[C@@H]1C[C@H]1[C@@H]3CCC4=CC(=O)C=C[C@]4(C)[C@@]3(F)[C@@H](O)C[C@@]12C [Amcinonide],0.784
5,C[C@]12CC[C@@H]3c4ccc(O)cc4CC[C@H]3[C@@H]1CC[C@@H]2O [Estradiol],0.62
6,CC(=O)[C@@]1(O)CC[C@H]2[C@@H]3C[C@H](C)C4=CC(=O)C=C[C@]4(C)[C@@]3(F)[C@@H](O)C[C@@]21C [Fluorometholone],0.856
7,CC1(C)S[C@@H]2[C@H](NC(=O)[C@H](N)c3ccc(O)cc3)C(=O)N2[C@H]1C(=O)O [Amoxicillin],0.761
8,COc1cc(C(=O)NC2CCCNC2)cc(OC)c1OC (stereo not drawn) [Troxipide],0.803
9,CC(Cc1ccccc1)(NC(=O)CN)c1ccccc1 (stereo not drawn) [Remacemide],0.749
10,Cc1cccc(C)c1NC(=O)C1CCCCN1C (stereo not drawn) [Mepivacaine],0.864
11,Clc1ccc2c(c1)CCc1cccnc1C2=C1CCNCC1 [Desloratadine],0.803
12,CCCc1cc(=O)[nH]c(=S)[nH]1 [Propylthiouracil],0.854
13,COc1cc2nc(N3CCN(C(=O)c4ccco4)CC3)nc(N)c2cc1OC [Prazosin],1
14,CN/C(=N\CCSCc1nc[nH]c1C)NC#N [Cimetidine],0.823
15,CC(C)(C(=O)c1cccnc1)c1cccnc1 [Metyrapone],0.894
16,C=C[C@H]1CN2CC[C@H]1C[C@H]2[C@H](O)c1ccnc2ccc(OC)cc12 [Quinine],0.644
17,COc1ccccc1N1CCN(CCCNc2cc(=O)n(C)c(=O)n2C)CC1 [Urapidil],0.799
18,CCn1cc(C(=O)O)c(=O)c2cc(F)c(N3CCN(C)CC3)cc21 [Pefloxacin],0.8
19,N[C@@H](C(=O)N[C@@H]1C(=O)N2C(C(=O)O)=C(CSc3c[nH]nn3)CS[C@H]12)c1ccc(O)cc1 [Cefatrizine],0.832
20,CNS(=O)(=O)Cc1ccc2[nH]cc(CCN(C)C)c2c1 [Sumatriptan],0.861

row,Structure (SMILES),fiber score / MBP score
1,c1ccc2c(c1)CCCC2C1=NCCN1 (stereo not drawn) [Tyzine],0.873
2,O=C1CC[C@@H](C(=O)N2CSC[C@H]2C(=O)O)N1 [Pidotimod],0.881
3,Nc1c2c(nc3ccccc13)CCCC2 [Tacrine],0.566
4,CCc1nc(N)nc(N)c1-c1ccc(Cl)cc1 [Pyrimethamine],2.19
5,NC(N)=Nc1nc(CSCC/C(N)=N/S(N)(=O)=O)cs1 [Famotidine],0.752
6,CCc1cc(C(N)=S)ccn1 [Ethionamide],1.1
7,CN1[C@@H](CC(=O)c2ccccc2)CCC[C@H]1C[C@H](O)c1ccccc1 [Lobeline],0.451
8,O=C(O)CCCc1ccccc1 [4-Phenylbutyric acid],0.747
9,CO/N=C(\C(=O)N[C@@H]1C(=O)N2C(C(=O)O)=C(COC(N)=O)CS[C@H]12)c1ccco1 [Cefuroxime],0.663
10,Cc1onc(-c2ccccc2)c1C(=O)N[C@@H]1C(=O)N2[C@@H]1SC(C)(C)[C@@H]2C(=O)O [Oxacillin],0.897
11,C[C@]12CC[C@@H]3c4ccc(OS(=O)(=O)O)cc4CC[C@H]3[C@@H]1CCC2=O [Estrone sulfate],1.16
12,CC(c1cc2ccccc2s1)N(O)C(N)=O (stereo not drawn) [Zileuton],0.628
13,CC(=O)NC[C@H]1CN(c2ccc(N3CCOCC3)c(F)c2)C(=O)O1 [linezolid],0.929
14,CC(=O)O[C@]1(C(C)=O)CC[C@H]2[C@@H]3C=C(C)C4=CC(=O)CC[C@]4(C)[C@H]3CC[C@@]21C [Megestrol acetate],0.795
15,C[C@](N)(Cc1ccc(O)c(O)c1)C(=O)O [Methyldopa],0.884
16,C[C@@H]1C[C@H]2[C@@H]3CCC4=CC(=O)C=C[C@]4(C)[C@@]3(F)[C@@H](O)C[C@]2(C)[C@H]1C(=O)CO [Desoximetasone],0.758
17,CN(C)[C@@H]1C(O)=C(C(=O)NCN2CCCC2)C(=O)[C@@]2(O)C(O)=C3C(=O)c4c(O)cccc4[C@@](C)(O)[C@H]3C[C@@H]12 [Rolitetracycline],0.832
18,NC[C@H](O)c1ccc(O)c(O)c1 [Norepinephrine],0.756
19,CC(C)NCC(O)COc1ccc(CC(N)=O)cc1 (stereo not drawn) [Atenolol],1.04
